Screening results deposited in PubChem by several laboratories.
CHOP inhibitor – inhibitors of CHOP promoter induction, primary screen, cell-based, unfolded protein response, luciferase reporter | inhibition, % at 10 µM | actives 3.8% (n = 220,000) | CHO-K1 CHOP-promoter luciferase, tunicamycin-induced, 15-18 h;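 active = compounds that reduced the stress-induced luciferase reporter signal by more than about 70% of percent inhibition, limit read from the data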
WT yeast gro inh – growth inhibition of WT strain, primary screen, mitochondrial fusion inhibitor project, WT and mutant strains, chemical genetic. actives 2.1% (n = 190,000). AID 1362, 2008. inhibition, % at 10 µM. mitochondrial fusion phenotypic screen; in the data active = inhibition above about 58%; tested in S. cerevisiae
L major viab – Leishmania major promastigote growth inhibition, primary screen. Leishmania major promastigotes, resazurin fluorescence viability. inhibition, % at 10 µM. actives 9% (n = 200,000). AID 1063, 2008; in the data active = inhibition above about 50%;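 note: promastigotes grown with compound for 44 hours at 28 °C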
RAM network inh – inhibitors of the yeast RAM network, primary screen, dse1pr::URA3 reporter, 5-FOA selection; S. cerevisiae dse1pr::URA3 reporter, 5-FOA growth OD615, 2 d; analog-sensitive cbk1-as2 kinase mutant strain; inhibition, % at 50 µM; actives 1.8% (n = 190,000); AID 868, 2007;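 active = inhibition above a set limit, 3 SD over mean compound inhibition, cut at about 8.4% in these data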;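 note: inhibition rescues growth on 5-FOA so higher OD means more RAM inhibition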
A number is an active result; – = inactive; · = no result shown. The list is not random: actives were taken first. Their share in the collection is about 13%.

SMILES | CHOP inhibitor | WT yeast gro inh | L major viab | RAM network inh
Cc1cccc(NC(=O)COC(=O)c2ccc3c(=O)n4c(nc3c2)CCC4)c1 | – | – | – | –
Cc1noc(C)c1S(=O)(=O)N(CC(=O)N1CCCC1)c1ccc(C(C)C)cc1 | – | – | – | –
COc1ccc2nc3sc(C(=O)NCCCN4CCc5ccccc5C4)cc3cc2c1 | – | – | 100 | –
COc1ccccc1/C=C/C=N/n1c(C2CCCCC2)n[nH]c1=S | 94 | – | – | –
Cc1ccc(-n2c(SCc3ccc([N+](=O)[O-])cc3)nc3ccccc3c2=O)cc1 | – | – | – | –
CCOc1ccc(C(=O)N/N=C/c2ccc(-c3ccc(S(=O)(=O)Nc4ncccn4)cc3)o2)cc1 | – | – | – | –
CCN(CC)S(=O)(=O)c1ccc(N2CCCC2)c(NC(=O)Cc2ccccc2)c1 | – | · | · | ·
CC1CC1C(=O)Nc1nc(-c2ccccn2)cs1 (stereo not given) | – | – | 100 | –
O=C(NC1CC1)C1=C[C@@H](c2csc3ccccc23)C[C@@H](OCCCCO)O1 | – | · | · | ·
CC(C)NC(=O)C1CCN(C2CCN(C(=O)c3cc4c(s3)CCCCC4)CC2)CC1 | – | – | 89 | –
CCn1cc(CN2CCCC(C(=O)c3ccc(-c4ccccc4)cc3)C2)cn1 (stereo not given) | – | – | 86 | –
COc1ccccc1NS(=O)(=O)c1cc(NC(=O)Nc2ccc(Cl)cc2Cl)ccc1N1CCCCC1 | – | – | 99 | –
CCn1ccnc1CNC(=O)CC1C(=O)NCCN1Cc1ccc(OC)cc1OC (stereo not given) | – | · | · | ·
NCCCCCCCCCCN | – | · | · | ·
CCOC(=O)c1cc(-c2nnc(-c3ccc(Cl)cc3)o2)c(C)nc1C | – | – | – | –
CC1CCC(C(C)C)C(OC(=O)C[n+]2cc(-c3ccc(Cl)cc3)n3c2CCCCC3)C1 (stereo not given) | – | – | 100.5 | –
CC(CCc1ccccc1)N(C)CC(O)c1cccc([N+](=O)[O-])c1 (stereo not given) | – | · | · | ·
Cn1cc(CN2CCCC(C(=O)c3ccc(-c4ccccc4)cc3)C2)cn1 (stereo not given) | – | – | 91 | –
O=C(C[N+]1(CC#Cc2ccccc2)CCCCC1)c1ccccc1 | – | – | – | –
CC(=O)Nc1ccc2nc(CN3CCN(Cc4ccc(F)cc4)C(CCO)C3)ccc2c1 (stereo not given) | – | – | – | –
COc1ccc(-c2nc(-c3ccccc3OC)no2)cc1OC | – | – | – | –
COc1ccc(-c2nc(CSCC(=O)NCc3ccc4c(c3)OCO4)c(C)o2)cc1OC | – | – | – | –
CCOC(=O)N1CCC(NC(=O)CSCc2nc(-c3cccc(OC)c3)oc2C)CC1 | – | – | – | –
C/C(=N\NC(=O)CCc1c[nH]c2ccccc12)c1ccc([N+](=O)[O-])cc1 | – | – | 61.0 | –
CC(C)(C)C(=O)Nc1nnc(SCC(=O)NCc2cccs2)s1 | – | – | – | –
SMILES | CHOP inhibitor | WT yeast gro inh | L major viab | RAM network inh
CCCN1C(=O)/C(=N\OCC(=O)NC23CC4CC(CC(C4)C2)C3)c2ccccc21 | – | – | – | –
O=C(c1nc2ccc(Cl)cn2c1CNCC[C@@H]1C[C@@H]2C=C[C@H]1C2)N1CCCCCCC1 | – | – | 70 | –
Cc1[nH][nH]c(=O)c1C(c1ccc(-c2ccc(Cl)cc2Cl)o1)c1c(C)[nH][nH]c1=O | – | – | 100 | –
COc1ccc(CNC(=O)N[C@@H](CC(C)C)C(=O)O)cc1OC | – | · | · | ·
CCOC(=O)C1=C(C)Nc2nnnn2C1c1ccc(OC)c(Br)c1 (stereo not given) | – | – | 91 | –
CN(Cc1ccccc1)c1nc(CN2CCOCC2)nc2scc(-c3ccccc3)c12 | – | 69 | – | –
CCC1CCC(C(=O)NNC(=O)c2cc(-c3ccco3)[nH]n2)CC1 (stereo not given) | – | – | – | –
Cc1ccc2nc(-c3ccccc3)cn2c1 | 76 | – | – | –
COc1ccc(Nc2nc(N)nc(CSC(=S)N3CCCCC3C)n2)cc1 (stereo not given) | – | · | · | ·
FC(F)(F)c1cccc(NC(=S)Nc2cccc(NC(=S)Nc3cccc(C(F)(F)F)c3)n2)c1 | – | · | · | ·
O=C(NCc1ccncc1)c1nc(-c2ccc(C(F)(F)F)cc2)no1 | – | – | – | –
CCOc1ccc(OCCOCCN2CCc3ccccc3C2)cc1 | – | – | 91.0 | –
COc1ccc(C)cc1NC(=O)CCC(=O)Nc1ccc2nc(N3CCN(C)CC3)cc(C)c2c1 | – | – | 91 | –
N#Cc1c(NC(=O)c2cccc(S(=O)(=O)Nc3ccc(C(=O)O)cc3)c2)sc2c1CCCC2 | – | · | · | ·
C[C@H](NS(=O)(=O)c1ccccc1)C(=O)OCC(=O)NC(=O)Nc1ccc2c(c1)OCCO2 | – | – | – | –
CCCCCn1c(CN2CCN(c3cccc(Cl)c3)CC2)nc2c1c(=O)[nH]c(=O)n2C | – | – | – | –
COc1ccccc1CC(NC(C)=O)C(=O)NC1CCN(C(=O)c2ccc([N+](=O)[O-])cc2)CC1 (stereo not given) | – | – | – | –
CCCCSc1nnc(-c2ccccc2)c2ccccc12 | 82.3 | 82.0 | – | –
CCN(CC)S(=O)(=O)c1cc(NS(=O)(=O)c2ccccc2)ccc1C | – | – | 52 | –
CCc1cc2cc3c(cc2nc1SCC(=O)Nc1nnc(C)s1)OCCO3 | – | – | – | –
CCN1C(=O)c2cccc3c(S(=O)(=O)NCc4cccnc4)ccc1c23 | – | – | 70.4 | –
COc1c(C)cc(C(=O)C2CCCN(C(=O)c3snnc3C)C2)cc1C (stereo not given) | – | – | – | –
CC(C)C(=O)Nc1nnc(SCC(=O)NCc2cccs2)s1 | – | 77 | – | –
O=C(NCC(c1cccnc1)N1CCN(c2ccccc2)CC1)C1CCCCC1 (stereo not given) | – | – | 74 | –
Cc1ccccc1C(=O)Nc1sc2c(c1C(=O)O)CCC2 | 85 | – | – | –
SMILES | CHOP inhibitor | WT yeast gro inh | L major viab | RAM network inh
CC(=O)N(C)c1ccc(OCC(O)Cn2c3ccc(Cl)cc3c3cc(Cl)ccc32)cc1 (stereo not given) | – | 77 | – | –
CC(C)(C)c1csc(NC(=O)Nc2ccccc2)n1 | 76 | – | – | –
O=C(c1ccc(Cn2c(=O)[nH]c3ccccc3c2=O)cc1)N1CCN(c2ccc(F)cc2)CC1 | – | – | 92 | –
COc1ccc(NC(=O)CCSc2ccc(C)cc2)cc1S(=O)(=O)Nc1ccccc1Cl | – | – | 87.9 | 8.8
CC(NC(=O)C12CC3(C)CC(C)(CC(C)(C3)C1)C2)C(=O)O (stereo not given) | – | – | – | –
Cc1nn(Cc2c(Cl)cccc2Cl)c(Cl)c1/C=C/C(=O)OCC(=O)NCC(F)(F)F | 75 | – | – | –
CN1CC(=O)N(CCOc2ccccc2)C1=O | – | – | – | –
COc1ccc(C(=O)NCc2ccccc2)cc1S(=O)(=O)N1CCCc2ccccc21 | – | – | 61 | –
CCOc1ccc2ccccc2c1CNc1nnnn1C | – | – | – | –
O=C(NCC(c1cccnc1)N1CCN(c2ccc(F)cc2)CC1)c1cccc(Cl)c1 (stereo not given) | – | – | 96 | –
Cc1c(CN(C)C)c2c(n1Cc1ccccc1)C(=O)c1ccccc1-2 | – | – | 75 | –
COc1ccc(NC(=O)c2cc(C)nc3ccccc23)cc1S(=O)(=O)Nc1ccccc1Cl | – | – | – | –
